# Results from ChEMBL document CHEMBL3988442, “University of Dundee, Small-Polar-MMV Screening Library” (2021).
# Assays:
# [1] = molecular target: T1, Aspartate--tRNA(Asp/Asn) ligase (Mycobacterium tuberculosis (strain ATCC 25618 / H37Rv)) (UniProt P9WFW3); assay: Assay for Asp RNA synthetase-1 from Mycobacterium tuberculosis; type: functional; parameters: scale not given: direction of the effect not stated beside the values; settings: 30 µM; also: in the data most compounds retested in dose-response had high values
# T1 sequence (whole entry): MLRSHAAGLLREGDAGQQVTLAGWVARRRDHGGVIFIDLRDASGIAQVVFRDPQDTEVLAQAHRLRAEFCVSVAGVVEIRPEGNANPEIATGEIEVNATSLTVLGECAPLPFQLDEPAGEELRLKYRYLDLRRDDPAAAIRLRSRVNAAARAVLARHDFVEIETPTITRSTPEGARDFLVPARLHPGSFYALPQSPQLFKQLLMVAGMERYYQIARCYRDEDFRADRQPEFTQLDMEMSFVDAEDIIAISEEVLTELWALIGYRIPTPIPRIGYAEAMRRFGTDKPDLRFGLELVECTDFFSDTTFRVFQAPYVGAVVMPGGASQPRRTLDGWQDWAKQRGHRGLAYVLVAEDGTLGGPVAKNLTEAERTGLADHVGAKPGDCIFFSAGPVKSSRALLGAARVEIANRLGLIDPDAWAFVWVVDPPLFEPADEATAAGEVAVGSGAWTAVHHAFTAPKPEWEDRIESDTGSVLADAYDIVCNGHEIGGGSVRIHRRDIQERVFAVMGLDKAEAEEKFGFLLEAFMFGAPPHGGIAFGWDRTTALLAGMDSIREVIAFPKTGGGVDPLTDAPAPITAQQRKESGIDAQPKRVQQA
# [2] = molecular target: Shiga toxin 2 (Escherichia coli O157:H7) (UniProt P09385+P09386); assay: E. coli 0.157:H7 Shiga Toxin SOP - stx2 screening assay; type: functional; parameters: scale not given: direction of the effect not stated beside the values; settings: 30 µM
SMILES,Percent Effect [1],Percent Effect [2]
Cc1cc(C(=O)O)cc(S(=O)(=O)Nc2ccc3c(c2)OCO3)c1C,11.6%,-48%
Cc1cccc(C(=O)NC(CN2CCCC2=O)c2ccccc2)n1 (centres undefined),-1.37%,14%
CCN1CCN(C(=O)NCCOc2ccc3c(c2)OCO3)CC1,-4.65%,-50%
CC(=O)N1CCCCC1c1cc(C(=O)N2CCOCC2)[nH]n1 (centres undefined),-0.551%,15.2%
O=C(O)CCc1cccc(C2CCCN2Cc2ccc(F)c(F)c2)n1 (centres undefined),-0.372%,2.71%
OCC1CCCN1c1cc(N2CCc3ccccc3C2)ncn1 (centres undefined),1.24%,-49.8%
CCN1CCN(c2ccc(CNC(=O)c3ccc(Cl)o3)cn2)CC1,-3.07%,-41.7%
Cc1nc(C2CCCN2Cc2nc(C)c(C)o2)no1 (centres undefined),-0.728%,7.48%
Cc1cncc(C2CCCN(C(=O)c3cccn3C)C2)n1 (centres undefined),1.84%,-12.2%
Cc1scc(C(=O)N2CCC3(CC(=O)NC3=O)C2)c1-c1ccccc1 (centres undefined),0.19%,8.3%
CCCn1nccc1C(=O)N1CCCN(CCCc2ccccc2)CC1,-3.6%,-14.4%
CNC(=O)C1Cn2ccnc2C2(CCN(Cc3cccc(C)n3)CC2)O1 (centres undefined),1.82%,0.0939%
OCCn1nccc1C1CCN(CCCOc2ccc(F)cc2)CC1,1.85%,4.26%
COc1ccc2c(c1)CCCN2Cc1nc2c(cnn2C)c(=O)[nH]1,-4.23%,-5.78%
NC(=O)c1ccc(N2CCCCC2)c(NC(=O)c2cc(Br)ccc2F)c1,11%,-50.5%
Cc1cn(-c2ccccc2)nc1NS(=O)(=O)c1cc(C(=O)O)cs1,5.52%,-40%
COC(=O)CN1CC(c2nc(Cc3ccccc3)no2)C1,-4.57%,-14.5%
